# Out of some 1,200 compounds screened, about 290 (24%) were called active. Not shown: some 9% with an inconclusive outcome. How the calls were made is not given here. These entries were drawn from the full list. Results with a measured potency or affinity are listed apart.
# Assay: cytotoxicity in EBV lymphoblastoid cells, dose response, cytotoxicity control, cell-based, plate reader, cherry-picks, set 2 (AID 504882);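 further: 0% = neutral control wells and -100% = positive control wells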
# Settings: EBV lymphoblastoid cells (LCL) viability; series mostly up to 19.5 µM; activity change, negative = cytotoxicity: at the top concentration
row,SMILES,"activity change, negative = cytotoxicity"
1,COc1ccc(-c2nc(C)ncc2-c2ccccc2)c(O)c1,11.5% (inactive)
2,c1ccc(OCCSc2nnc3sc4ccccc4n23)cc1,8.57% (inactive)
3,COc1ccc(N2C(=O)C(=O)/C(=C(/O)c3ccc(C)cc3)C2c2cccnc2)cc1 (stereo unspecified),5.14% (inactive)
4,O=C1CCCCC1Sc1nnc(-c2ccc3c(c2)OCO3)o1 (stereo unspecified),4.58% (inactive)
5,COc1ccc(NC(=O)c2cc3ccccc3oc2=O)cc1,10.4% [at 6.8 µM] (inactive)
6,COc1ccc(NC(=O)NCCN2CCc3ccccc3C2)cc1,18.9% (inactive)
7,N#Cc1c(NC(=O)CCCC(=O)O)sc2c1CCCCC2,14.1% (inactive)
8,COC(=O)c1c(NC(=O)c2nn(C)cc2Cl)sc2c1CCCC2,0.608% (inactive)
9,NC(=O)c1sc2nc3c(c(-c4ccccc4)c2c1N)CCC3,6.83% (inactive)
10,Cc1ccc(NC(=O)NNS(=O)(=O)c2ccc(Br)cc2)cc1,16.9% (inactive)
11,O=C(CSc1nc2ccccc2c(=O)n1CCCN1CCOCC1)Nc1ccc(Br)cc1,9.04% (inactive)
12,CC(C)(C)c1ccc(C(=O)N2CCC(=O)N(C(CO)Cc3ccccc3)CC2)cc1 (stereo unspecified),10.8% (inactive)
13,O=C(N1CCOCC1)N1CCN(S(=O)(=O)c2ccc(Cl)cc2)C1,14.1% (inactive)
14,O=C(O)c1ccc(C=NNC(=O)c2cccc3ccccc23)cc1,11.4% (inactive)
15,Cc1cccc(/C=N/NC(=O)CNc2cccc3ccccc23)n1,13% (inactive)
16,COc1ccc(-c2[nH]ncc2/C=N\NS(=O)(=O)c2ccc(Cl)cc2)cc1,18.6% (inactive)
17,CCN(c1ccccc1)S(=O)(=O)c1ccc(Cl)c(NC(=O)Nc2ccc(Cl)cc2C#N)c1,-10.7% (inactive)
18,O=[N+]([O-])c1ccc(Cl)c(S(=O)(=O)NCC2CCCO2)c1 (stereo unspecified),15.1% (inactive)
19,CCOc1ccc(OCc2cccc(C(=O)N3CCCCCC3)c2)cc1,-1.66% (inactive)
20,COc1ccc(C(=O)NCCN2CCOCC2)cc1[N+](=O)[O-],24.8% (inactive)
21,COc1cccc(/C=C2\SC(=S)N(CCC(=O)NCCc3ccc(O)cc3)C2=O)c1,-16.3% (inactive)
22,COc1ccc(C(=O)NCCNc2nc3cc(C)c(C)cc3cc2C)cc1,-19.9% (inactive)
23,COc1ccc(C(=O)Nn2c(SCC(=O)c3ccc(Cl)cc3)nc3ccccc3c2=O)cc1,-13.5% (inactive)
24,COc1ccc(-c2cc3c(=O)n(CC(=O)NCCCN4CCN(Cc5ccccc5)CC4)ncn3n2)cc1,14.3% (inactive)
25,O=c1[nH]c(Nc2nc3ccccc3o2)nc2c1CCCC2,2.31% [at 6.8 µM] (inactive)
26,Cc1cccc(C)c1Nc1nc2ccccc2o1,22.6% (inactive)

row,SMILES,"activity change, negative = cytotoxicity"
1,COc1ccc(-n2c(C)c(C(C)=O)c3cc(OC(C)=O)ccc32)cc1,2.71% (inactive)
2,CC(=O)Nc1ccc(OCCCNC(=O)c2c(-c3ccccc3)noc2C)cc1,9.93% (inactive)
3,COc1ccccc1NC(=O)Cn1nnc(-c2ccccc2NS(=O)(=O)c2ccccc2)n1,-15.3% (inactive)
4,CCN(CC)Cc1cc(Nc2ccnc3cc(Cl)ccc23)ccc1O,-7.97% (inactive)
5,O=C1CSC(=S)N1Cc1ccccc1,0.821% (inactive)
6,CC(=O)O[C@H]1CC[C@@]2(C)C(=CC[C@H]3[C@@H]4CC[C@H](C(C)=O)[C@@]4(C)CC[C@@H]32)C1,16.2% (inactive)
7,Cc1ccc(N=c2c([N+](=O)[O-])nn(-c3ccc4c(c3)OCCO4)n2O)cc1F,18.8% [at 6.8 µM] (inactive)
8,COCCNC(=O)C(=O)NCC1OCCN1C(=O)c1ccc(Cl)cc1 (stereo unspecified),35.3% (inactive)
9,CCCn1c(C)cc(C(=O)COC(=O)c2ccc[nH]c2=O)c1C,13.9% (inactive)
10,COc1cc2oc(=O)cc(-c3ccc(-c4ccc(N(C)C)cc4)cc3)c2c(OC)c1OC,13.8% (inactive)
11,Cc1nn(CCCC(=O)Nc2cccnc2Cl)c(C)c1[N+](=O)[O-],10.4% (inactive)
12,Cc1sc2nc(SCC(=O)OC(C)C)n(C)c(=O)c2c1C,3.72% (inactive)
13,COCCn1c(C)cc(C(=O)COC(=O)c2n[nH]c3ccccc23)c1C,8.34% (inactive)
14,Cc1nn(C(C)(C)C)c(C)c1/C=N/OC(=O)Nc1ccc(Cl)c(Cl)c1,2.85% (inactive)
15,CCCCCCCCOC(=O)/C=C/c1c(C)[nH]c(=O)[nH]c1=O,31.3% (inactive)
16,COC(=O)c1ccc(COc2ccccc2/C=C/C(=O)c2ccc(OCC(=O)O)cc2)cc1,15% (inactive)
17,CC(C)Oc1ccc(C(=O)Nc2nnc(SCC(=O)N3CCOCC3)s2)cc1,14.2% (inactive)
18,COC(=O)CCNc1ccc2c(c1)OCCO2,21.3% (inactive)
19,COc1ccc2[nH]c3c(=O)n(CCCCC(=O)N4CCC(C(N)=O)CC4)c(=S)[nH]c3c2c1,9.32% (inactive)
20,Cc1c(/C(O)=C2/C(=O)C(=O)N(CCN3CCOCC3)C2c2ccccn2)cnn1-c1ccccc1 (stereo unspecified),12% (inactive)
21,O=[N+]([O-])c1cc(/C=N\O)ccc1Oc1ccc(F)cc1,-4.12% (inactive)
22,O=[N+]([O-])c1ccc(/C=N/Nc2cc(Cl)nc(-c3ccccc3)n2)cc1,-40.7% (inactive)
23,CCOc1ccc(Nc2ncnc3ccc([N+](=O)[O-])cc23)cc1,10.8% (inactive)
24,COc1ccc(NC(=O)COC(=O)/C=C/c2ccc(OC)c(S(=O)(=O)N3CCOCC3)c2)cc1,17% (inactive)
25,Cc1nc(N)nc(N)c1/C=C/C(C)(C)c1ccc(Cl)cc1,-24.8% (inactive)
26,COc1cc2cc(C(=O)N3CCN(c4ccccc4OC)CC3)[nH]c2cc1OC,3.74% (inactive)

row,SMILES,"activity change, negative = cytotoxicity"
1,Cc1ccc(C(=O)NCCc2cccs2)cc1,4.45% (inactive)
2,C=CCN1CCc2cc(O)c(O)cc2C(c2ccccc2)C1 (stereo unspecified),9.24% (inactive)
3,CCON1C(=O)C2(CCCCC2)C(=O)C12C=CCCC2 (stereo unspecified),7.9% (inactive)
4,Cc1nc(C)n(C(C)CNC(=O)c2ccco2)n1 (stereo unspecified),24.6% (inactive)
5,COc1ccc(C(c2sc3nc(C)nn3c2O)N2CCC(C(N)=O)CC2)cc1OC (stereo unspecified),18% (inactive)
6,Cc1cc(C(=O)COc2cccnc2[N+](=O)[O-])c(C)n1-c1ccccc1F,-2.29% (inactive)
7,O=C(NCCc1cn2ccccc2n1)C1CCCCC1,48.6% (inactive)
8,COc1ccc(-c2cc3nc(-c4ccccc4)cc(N4CCCC(O)C4)n3n2)cc1 (stereo unspecified),7.77% (inactive)
9,O=C(CCc1ccccc1Cl)N1CCN(S(=O)(=O)c2ccccc2)CC1,19.5% (inactive)
10,CC[C@]1(C(=O)OC)[C@H]2C(=O)N(Cc3ccccc3)C(=O)[C@H]2[C@H]2CN=C(SCc3ccc(Cl)cc3)N21,-9.77% (inactive)
11,CCc1sc(C(=O)Nc2ncccc2O)cc1C,15.5% (inactive)
12,CCn1nc(C(=O)Nc2nc(-c3ccccn3)cs2)c2ccccc2c1=O,-6.58% (inactive)
13,Cc1ccc2oc(C(=O)Nc3ccc(S(=O)(=O)Nc4onc(C)c4C)cc3)c(C)c2c1,10.1% (inactive)
14,CCC(C)(C)NC(=O)C(c1ccc(F)cc1)N(CCOC)C(=O)CCC(=O)Nc1nccs1 (stereo unspecified),6.17% (inactive)
15,CCOC(=O)c1c(NC(=O)C2C3CCC(O3)C2C(=O)O)sc(C)c1-c1ccc(F)cc1 (stereo unspecified),3.06% (inactive)
16,CC1CCc2nc(N)c(C#N)c(-c3cccnc3)c2C1 (stereo unspecified),-1.89% (inactive)
17,CCSC1=C(C#N)C(c2ccc(C)o2)CC(=O)N1 (stereo unspecified),14.3% (inactive)
18,Cc1cc(=O)[nH]c(=S)[nH]1,1.02% (inactive)
19,COc1ccc(S(=O)(=O)N2CCN(C(=S)NCC3CCCO3)CC2)cc1OC (stereo unspecified),0.386% (inactive)
20,CCOc1ccc(N/C=C/C(=O)c2ccccc2)cc1,-11.9% (inactive)
21,Cc1c(NC(=O)c2cccc(NC(=O)COc3ccccc3C#N)c2)c(=O)n(-c2ccccc2)n1C,25.6% (inactive)
22,Cn1cc(S(=O)(=O)N2CCN(C(=O)c3ccco3)CC2)c(=O)n(C)c1=O,12.2% (inactive)
23,CSc1oc(-c2ccc(F)cc2)nc1S(=O)(=O)c1ccc(F)cc1,17.1% (inactive)
24,C=CCN1CCN(C(CC(C)C)c2nnnn2CCOC)CC1 (stereo unspecified),24.7% (inactive)
